JMJD2A Tudor inh: inhibitors of human JMJD2A Tudor domain | AlphaScreen JMJD2A-Tudor / H3K4me3 peptide binding | Potency, µM (titrated, usually from 114 µM), inactives show at the top dose activity change, negative = inhibition, usual class: inhibitors | 390,000 compounds, 4.4% hits | AID 504339; note: % is set by controls: 0 for no effect and ±100 for the full control effect; nearly all actives have a fitted effect of over 50% in size
VDR inhibitor: vitamin D3 receptor (human) inhibition; Potency, µM, without a hit: max response, negative = inhibition, hits mostly inhibitors; P11473; VDR-SRC2-3 peptide fluorescence polarization, 2 h; 400,000 compounds, 0.93% hits; note: % is set by controls: 0 for no effect and ±100 for the full control effect
Target sequence (P11473 whole entry, looked up): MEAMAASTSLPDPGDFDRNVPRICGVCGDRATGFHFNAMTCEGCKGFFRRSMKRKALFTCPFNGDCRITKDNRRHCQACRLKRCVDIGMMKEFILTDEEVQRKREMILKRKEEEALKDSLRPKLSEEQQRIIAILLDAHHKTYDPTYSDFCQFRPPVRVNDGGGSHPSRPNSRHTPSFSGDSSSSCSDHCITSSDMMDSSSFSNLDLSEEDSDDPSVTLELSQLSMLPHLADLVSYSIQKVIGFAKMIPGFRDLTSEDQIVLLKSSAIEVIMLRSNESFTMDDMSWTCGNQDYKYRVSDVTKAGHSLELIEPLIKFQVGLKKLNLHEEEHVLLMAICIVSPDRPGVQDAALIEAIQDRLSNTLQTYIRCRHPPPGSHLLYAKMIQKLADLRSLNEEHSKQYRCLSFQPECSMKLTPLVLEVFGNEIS
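VDR–SRC2-3 interaction, FP format. Cmpds 23 nl via pintool, brief spin, 2 h ambient incubation.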
HP1b binding inh: blocks HP1-beta chromodomain binding to methylated histone tails; AlphaScreen HP1-beta / biotin-H3K9me3 peptide binding; Potency, µM (highest dose often 114 µM), inactives show at the top dose activity change, negative = inhibition, most hits filed as inhibitors; 390,000 compounds, 0.56% hits; AID 540317; note: nearly all actives have a fitted effect of over 70% in size
Target sequence (P83916 whole entry, looked up): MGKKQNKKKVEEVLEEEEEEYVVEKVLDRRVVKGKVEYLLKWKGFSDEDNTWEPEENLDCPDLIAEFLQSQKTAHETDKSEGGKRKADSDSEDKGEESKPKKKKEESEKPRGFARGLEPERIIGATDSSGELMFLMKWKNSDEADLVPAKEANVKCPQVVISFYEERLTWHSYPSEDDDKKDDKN
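AlphaScreen: HP1-beta (50 nM) preformed 30 min with biotin-H3(1-18)K9me3 peptide (50 nM) in PBS pH 7.4, 0.01% Tween-20. Compound added for 30 min at RT, then streptavidin donor/nickel chelate acceptor beads (10 ug/mL) for 30 min.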
BAZ2B inh: blocks human BAZ2B; Q9UIF8; AlphaScreen BAZ2B-H3K14Ac peptide displacement; Potency, µM (doses to about 114 µM), inactives show top-dose activity change, negative = inhibition, most hits filed as inhibitors; 360,000 compounds, 4.4% hits; AID 504333; note: % is set by controls: 0 for no effect and ±100 for the full control effect; nearly all actives have a fitted effect of over 60% in size
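Complex of BAZ2B and biotin-H3K14Ac (50 nM apiece) forms over 30 min at RT, then faces library compounds up to 110 uM for another 30 min; AlphaScreen beads added, 20 min dark incubation, luminescence read.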
PLK1 PBD inh: blocks phosphopeptide binding to human PLK1 polo-box domain. 360,000 compounds, 2.8% hits. AID 720504. Potency, µM, inactives show max response, negative = inhibition, actives largely listed as inhibitors. Plk1 PBD binding of FITC phosphopeptide, fluorescence polarization; note: series mostly up to about 57 µM; % is set by controls: 0 for no effect and ±100 for the full control effect; nearly all actives have a fitted effect of over 65% in size
G9a inh: G9a (human) methyltransferase inhibition; Q96KQ7; Potency, µM (top dose mostly 102 µM), inactives show top-dose activity, negative = inhibition, usual class: inhibitors; G9a H3K9 monomethylation, AlphaScreen, 2 h; 350,000 compounds, 8.8% hits; note: % is set by controls: 0 for no effect and ±100 for the full control effect; nearly all actives have a fitted effect of over 75% in size
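Compounds were preincubated with 20 nM G9a for 15 min, after which biotinylated H3K9 peptide (500 nM) and SAM (20 uM) started a 2 h room-temperature reaction. Monomethylated product was quantified by antibody-based AlphaScreen chemiluminescence.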
* = called active by the depositor; ? = inconclusive; · = no result shown; [ ] = another dose, or the depositor's remark. The list is not random: actives were taken first. Their share in the collection is about 11%. Calls come from the whole dose curve; as a rule, active = well fitted curve in the direction sought with a large enough effect; inconclusive = small, poorly fitted or top-dose-only effect, or another doubt; inactive = no such curve, though single readings can be large; an effect the other way counts as inactive or inconclusive. Potency is the fitted concentration of half-maximal effect.

SMILES	JMJD2A Tudor inh	VDR inhibitor	HP1b binding inh	BAZ2B inh	PLK1 PBD inh	G9a inh
N#CCC(=O)Nc1ccc(C(=O)OCC(=O)c2ccc3c(c2)OCCO3)cc1	18µM*	-24%	-9%	-8%	12µM*	53%
CCCCN(Cc1cc2cc(C)ccc2[nH]c1=O)C(=O)c1ccccn1	-6%	-3%	38%	-1%	-3%	3%
COc1cc(/C=N/NC(=O)Cc2ccc(Br)cc2)cc(OC)c1O	-2%	7%	2%	3%	-10%	50µM*
COc1cnc(-c2ccccn2)nc1Oc1ccccc1Cl	12%	3%	34%	50µM*	3%	8%[59 µM]
CC(=O)N1C[C@@H](CO)[C@@H](N(C)C(=O)C(C)(C)C)C[C@H]1c1ccccc1	·	·	·	·	-6%	·
CCS(=O)(=O)N1CCN(C(=O)CC(C)C)CC1	-18%[57.1 µM]	27%	-5%	-2%	?	23%[59 µM]
CCCCC1(C)OC(=O)C(=Cc2ccc(N(CC)CC)cc2)C(=O)O1 (stereo not drawn)	?	?	12%	56µM*	?	71µM*
CC(C)(CNC(=O)c1cccs1)N1CCOCC1	2%	-18%	23%	10%	-17%	-4%[12.7 µM]
C#CCOCCOCCOCCNc1nc(N2CCN(C(=O)C(Cc3ccc(O)cc3)n3cc(C(N)CC(C)C)nn3)CC2)nc(N2CCN(C(=O)C(Cc3cc4ccccc4[nH]3)n3cc(C(N)Cc4ccc(O)cc4)nn3)CC2)n1 (stereo not drawn)	·	·	·	35µM*	·	-1%[12.7 µM]
CC1(N2CCOCC2)CC2(O)C(=[N+]1[O-])CCc1c2no[n+]1[O-] (stereo not drawn)	?	-4%	4%	?	6µM*	?
COc1ccc(OC)c(C(=O)NC(CC(N)=O)c2ccc(N3CCN(c4ccc(F)cc4)CC3)c([N+](=O)[O-])c2)c1 (stereo not drawn)	?	?	?	-26%	30µM*	?
O=C(Cn1cnc2ccccc21)N/N=C/c1ccccn1	-10%	2%	23%	10µM*	-7%	-1%[0.501 µM]
COc1ccc(C2Nc3cccc4cccc(c34)N2)cc1Br	40µM*	-24%	?	45µM*	-26%	35µM*
COC(=O)c1ccccc1NC(=O)CSc1nc2nc(C)cc(C)n2n1	-10%	-3%	14%	-2%	·	10%[59 µM]
O=C(CSc1nnnn1C1CCCCC1)N1CCOCC1	-14%	-5%	-7%	-18%	27µM*	14%
CCOC(=O)C1=C(CS(=O)(=O)c2ccc(F)cc2)NC(=O)NC1c1ccc(O)c(O)c1 (stereo not drawn)	-30%	4%	-21%	-34%	-12%	14µM*
COc1ccc(S(=O)(=O)Nc2cc(Cl)ccc2OC)cc1	4%	-13%	35%	10%	3%	0%
CC(C)CNc1ncnc2c1ncn2[C@H]1CN(Cc2cccs2)C[C@@H](CO)O1	·	·	·	·	-8%	·
O=C(CSc1ccccc1)OCC(=O)N1CCN(C(=O)c2ccco2)CC1	-14%	7%	31%	12%	-12%	22%[12.7 µM]
Cc1ccc(CNC(=O)C(=O)NCC2CCCN2S(=O)(=O)c2cccs2)cc1 (stereo not drawn)	-10%	3%	10%	3%	5%	-3%
Cc1cccc(-n2c(CNC(=O)c3ccc(S(=O)(=O)N4CCCC4)cc3)n[nH]c2=S)c1	10µM*	10%	14%	-4%	-6%	0.71µM*
CCN(CC)C(=O)Cn1cc(SCC(=O)Nc2cc(OC)ccc2OC)c2ccccc21	-29%	7%	30%	?	·	-37%[59 µM]
Cc1cc(C(=O)N2CCC2(C)C(=O)Nc2cccc3c2CCCC3)nn1C (stereo not drawn)	·	·	·	·	5%	·
OC[C@@H]1CN(Cc2ccc(Cl)cc2)C[C@H](n2cnc3c(N4CCN(c5ccccc5)CC4)ncnc32)O1	·	·	·	·	-6%	·
Cc1ccc(S(=O)(=O)NC(=O)c2ccc(-c3ccc(C)c4ccccc34)o2)cc1	45µM*	79µM*	-2%	?	27µM*	50µM*
SMILES	JMJD2A Tudor inh	VDR inhibitor	HP1b binding inh	BAZ2B inh	PLK1 PBD inh	G9a inh
O=C(COC(=O)c1ccc(S(=O)(=O)N2CCCC2)cc1)Nc1cccc(F)c1	-23%	-14%	31%	14%	-11%	5µM*
C1=CCC(CN2CCN(C3CCCCCC3)CC2)CC1 (stereo not drawn)	1µM*	10%	?	45µM*	1%	7.9µM*
COc1ccc(N=C2NC(=O)/C(=C/c3ccc(O)c(OC)c3)S2)cc1	-35%	7%	-13%	?	36%	?
COc1ccc(C2(c3ccc(OC)cc3)NC(=O)N(CC(=O)Nc3cc(C)ccc3OC)C2=O)cc1	-28%	8%	10%	-22%	5%	5%
CCn1c(SCC(=O)NC2CC2)nnc1-c1ccccc1	·	·	·	·	-1%	·
CCOc1ccccc1NC(=O)C1CCN(S(=O)(=O)c2c(C)noc2/C=C/c2ccco2)CC1	-22%	-14%	-5%	·	·	?
CCN(CC)CCCN1C(=O)C(O)=C(C(=O)c2cc3cccc(OC)c3o2)C1c1ccncc1 (stereo not drawn)	-10%	6%	·	-9%	-8%	50µM*
O=C(/C=C/c1ccco1)N/C(=C\c1ccco1)C(=O)NCCc1nc2ccccc2[nH]1	?	-6%	0%	?	-6%	45µM*
Cc1ccc(SCC(=O)NC(=O)NC2CCCC2)c(C)c1	12%	-10%	41%	29%	-22%	-27%
Cc1ccc(S(=O)(=O)Nc2c(NC3CCCCC3)c3ccccc3oc2=O)c(C)c1	2%	-14%	34%	-17%	-10%	11%
NC(=O)NC(=O)CC1S/C(=N/N=C2\CSC(=O)N2)NC1=O (stereo not drawn)	8.9µM*	2%	48%	3.2µM*	0%	0.79µM*
C=CCn1c(SCC(=O)c2c(N)n(C3CC3)c(=O)[nH]c2=O)nnc1-c1ccc(OC)cc1	-6%	2%	1%	8%	-16%	?
COc1ccc(/C=C2\SC(=Nc3ccccc3)NC2=O)cc1	·	·	·	0%	·	·
CCCn1c(=O)c(C(=O)NCCc2ccc(Cl)cc2)c(O)c2ccccc21	92%	10%	141%	43%	-9%	139%
CC1=NN(C(N)=S)C(=O)C1N=Nc1ccc(Cl)cc1Cl (stereo not drawn)	50µM*	?	-22%	?	-29%	·
O=C(CN1CCOCC1)Nc1ccc2c(c1)CCC2	-12%[11.4 µM]	?	12%	-16%	27µM*	2%
O=C(O)CCN1C(=O)/C(=C\c2ccc(-c3nc4ccccc4s3)o2)SC1=S	4µM*	-9%	18µM*	?	8.4µM*	?

Screens as filed in PubChem BioAssay.
